# Laboratory results taken from PubChem BioAssay AID463173 (ICCB-Longwood Screening Facility, Harvard Medical School, 2010).
# The campaign covered roughly 52,000 compounds. About 1,700 (3.3%) were called active. What follows is part of a selection rich in actives, with near analogues and random picks from the rest. A number with no mark means an inactive call. Cut-off read from the data, not from the text of the source: active = survival mostly below about 52% (no sharp cut-off); inactive = mostly above about 56%.
# Test system: Wild type
# Test: growth inhibition of S. aureus wild type versus tarO mutant, primary screen, teichoic acid synthesis inhibitors, RN4220, OD600 (AID 463173)
# Conditions: S. aureus RN4220 wild type/DeltatarO growth, OD600, 18 h, hits give low values, screened at 18.75 µg/mL (by protocol)
row,SMILES,survival
1,CCOCCc1nn2c(=O)cc(COC(=O)Cc3ccccc3)nc2s1,-1% (active)
2,CCCNC(=O)c1cnc2c(-c3ccc(OCC)c(OCC)c3)c(C)nn2c1-c1ccccc1,76%
3,CCN1CCN(c2ncc3c(n2)CCN(Cc2ccccc2C)C3)CC1,-3% (active)
4,COc1ccc(-c2noc(CN(C(C)C)S(=O)(=O)c3ccc(Br)cc3)n2)cc1,81%
5,CCOc1ccc(OCC)c(Nc2cc(C)nc3nc(-c4ccco4)nn23)c1,-1% (active)
6,O=C(c1cc(-c2ccc(O)cc2)on1)N1CCN(c2ccccc2)CC1,51%
7,C=CCc1c(C)nc(SC)[nH]c1=O,114%
8,COc1cccc(N2CC(NC(=O)c3ccco3)CC2=O)c1 (stereo not given),10% (active)
9,C=CCc1cccc2cc(-c3nc4ccc(C)cc4[nH]3)c(=O)oc12,-3% (active)
10,Cc1ccccc1-c1nc(CN2CCC(C(=O)NCc3ccccc3Cl)CC2)c(C)o1,85%
11,COc1ccc2c(Sc3ccc(Cl)cc3)c(C(=O)N3CCCCC3)[nH]c2c1,33%
12,CCOc1ccc(C(=O)NCc2ccc3c(c2)CCN3C(=O)c2ccc(Cl)cc2)cc1,81%
13,COc1ccc(OC)c(C2N=C(N)Nc3nc4ccccc4n32)c1 (stereo not given),72%
14,Cc1oc(-c2cccc(Cl)c2)nc1CS(=O)(=O)CC(=O)NCc1ccccc1Cl,75%
15,Cc1cccc(-n2nc(C)c(C(=O)N3CCN(c4ccccc4)CC3)c2-n2cccc2)c1,53%
16,CCOc1ccc(CC(=O)NCCc2csc(-c3ccc(C(F)(F)F)cc3)n2)cc1,90%
17,CC(=O)c1cccc(NC(=O)CCn2nc(C)c(S(=O)(=O)N3CCCCC3)c2C)c1,159%
18,Cc1cccc(N2CCN(c3ncnc4c3nc3n4CCCCC3)CC2C)c1 (stereo not given),75%
19,Cc1ccc(CNC(=O)C(C(C)C)N2Cc3ccccc3C2=O)cc1 (stereo not given),80%
20,COc1ccc(CNS(=O)(=O)c2cc3c(cc2C)n(C)c(=O)c(=O)n3C)cc1,77%
21,CCOC(=O)CSc1nc2cc3c(cc2c(=O)n1CCCCCC(=O)NCc1ccc(OC)cc1)OCO3,71%
22,COc1ccc2c(Sc3ccccc3)c(C(=O)NCCCN3CCCCC3)[nH]c2c1,73%
23,CCCOc1ccccc1Cn1c(=O)sc2ccccc21,-5% (active)
24,CC1(C)Cc2ccccc2-c2nnc(-c3ccccc3)n21,95%
25,CCc1ccc(NC(=O)CN2C(=O)C3(SCC(=O)N3c3ccc(F)c(F)c3)c3ccccc32)cc1 (stereo not given),125%
26,Cc1cccc(C(=O)Nc2nnc(S(=O)(=O)N3c4ccccc4CC3C)s2)c1 (stereo not given),21%
27,CCn1ccc2c(OCC(=O)Nc3ccc(C(C)=O)cc3)cccc2c1=O,53%
28,CC(=O)c1c(C)oc2ccc(NS(=O)(=O)c3ccc(C(C)C)cc3)cc12,86%
29,CCCCn1c(SCc2ccccc2C)nc2ccsc2c1=O,136%
30,CCOC(=O)C1CCC(CN(Cc2ccc(Cl)cc2)S(=O)(=O)c2cccc(Cl)c2C)CC1 (stereo not given),82%
